The structures appear in SMILES notation. Results filed as inconclusive are left out. Active and inactive are the calls of the source. How the source made its calls: active means hit-call score of the fitted dose curve at least 0.9, where 1 is the maximum; inconclusive means response in the unintended direction; inactive means score below 0.9.

In one assay the target is Cellular tumor antigen p53 (Homo sapiens) (UniProt P04637). The assay is described as follows: TOX21_p53_BLA_p3_ratio: Tox21 HCT-116 p53 Agonism Beta-lactamase Assay, Ratio, Phase 3 (AID 2283596). The gist of the method: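 HCT116 p53-bla cells (4000/well) given compound in DMSO (217-fold dilution) after 5 h, incubated 16 h at 37C. CCF4-AM substrate 2 h at room temperature; 460/530 nm emission ratio, gain fitted against DMSO.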
Sequence of Cellular tumor antigen p53 (Homo sapiens) (P04637 whole entry, looked up): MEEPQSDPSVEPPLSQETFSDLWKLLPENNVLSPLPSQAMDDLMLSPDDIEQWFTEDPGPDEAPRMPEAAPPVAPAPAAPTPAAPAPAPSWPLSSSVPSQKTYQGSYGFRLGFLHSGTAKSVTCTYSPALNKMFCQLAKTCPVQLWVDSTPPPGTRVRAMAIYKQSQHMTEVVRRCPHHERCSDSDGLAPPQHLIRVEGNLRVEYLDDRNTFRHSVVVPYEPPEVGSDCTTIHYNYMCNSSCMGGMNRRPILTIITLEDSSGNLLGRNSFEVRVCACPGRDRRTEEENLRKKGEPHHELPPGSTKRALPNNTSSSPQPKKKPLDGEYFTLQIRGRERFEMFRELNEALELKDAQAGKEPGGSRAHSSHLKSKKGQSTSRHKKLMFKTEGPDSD
Take `CC(C)Oc1ccccc1O`: the outcome was inactive. Take `CC(C)=CCO`: the result was inactive. As for `CC1=CCC2C(C1)C2(C)C` (stereo not drawn), the result was inactive. Turning to `CN1[C@@H]2CC(OC(=O)[C@H](CO)c3ccccc3)C[C@H]1[C@@H]1O[C@@H]12` (stereo partly drawn), the result was inactive. For the compound `CCCCCCCCCCCCCOS(=O)(=O)O`, the outcome was inactive.

As to `OC[C@H]1O[C@H](O[C@]2(CCl)O[C@H](CCl)[C@@H](O)[C@@H]2O)[C@H](O)[C@@H](O)[C@H]1Cl`, the outcome was inactive. Consider `CC(C)(N)CO`, for which the outcome was inactive.

Regarding `CCCCNC(=O)NS(=O)(=O)c1ccc(C)cc1`, the result was inactive.

With `CC(O)C(C)O` (stereo not drawn), the result was inactive. As for `CCOc1ccccc1OCC`, the result was inactive. Turning to `O=C(O)CCSCCC(=O)O`, the result was inactive. `CC(=O)Nc1ccc(CC(=O)O)cc1`: the outcome was inactive. The same measure, in the same setting: with `CC(=O)O[C@H](CC(=O)[O-])C[N+](C)(C)C` the entry was “inactive”; with `CCCCCC(CO)CCC` (stereo not drawn), “inactive”. Turning to `O=C(OCc1ccccc1)C(=O)OCc1ccccc1`, the outcome was inactive. The same measure, in the same setting: next, `C=COCCOCCOCCOC=C`: “inactive”. The same measure, in the same setting: with `CCCCCC(=O)OCCc1ccccc1` the entry was “inactive”; with `CCCCCCOC(=O)CC`, “inactive”. With `Cc1ccc(Nc2ccc(O)c3c2C(=O)c2ccccc2C3=O)cc1`, the result was inactive. Still for that read-out and setting: next, `CC(C)c1ccc(C(C)C)cc1`: “inactive”; `COC(C)CCO` (stereo not drawn): “inactive”; `C=CCOC(=O)CCC1CCCCC1`: “inactive”. Consider `CCC(=O)OCc1ccccc1`, for which the result was inactive. For the compound `CCCCCCOC(=O)CCCCC`, the outcome was inactive. `CC1(C)[C@H]2CC[C@]1(C)[C@H](O)C2`: the result was inactive.

With `CCOC(=S)SSC(=S)OCC`, the result was inactive. Take `O=C(Nc1ccccc1)c1cc([N+](=O)[O-])ccc1Cl`: the result was inactive. For `CNCCO`, the outcome was inactive.

For the compound `C=C(C)C(=O)O[C@H]1C[C@@H]2CC[C@@]1(C)C2(C)C`, the outcome was inactive.

Tested on in a further assay: not listed separately
Description: TOX21_p53_BLA_p4_viability: Viability Assessment in the Tox21 HCT-116 p53 Agonism Beta-lactamase Assay, Phase 4 (AID 2283597).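 Further: hits lower the luminescence signal meaning cytotoxicity.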 Put shortly: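 Following a 16 h exposure at 37C, the treated HCT116 wells were first read for the FRET ratio. They were then lysed with CellTiter-Glo, and ATP luminescence was recorded after 30 min at room temperature.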
On to `CC(C)Oc1ccccc1O`, for which the result was inactive. Still for that read-out and setting: next, `CC(C)=CCO`: “inactive”. `CN1[C@@H]2CC(OC(=O)[C@H](CO)c3ccccc3)C[C@H]1[C@@H]1O[C@@H]12` (stereo partly drawn): the outcome was inactive. Regarding `CCCCCCCCCCCCCOS(=O)(=O)O`, the concentration at half-maximal activity (AC50) (usually the midpoint of the concentration-response curve, whichever way the signal moves) was 70.8 µM (active).

For the compound `CC(C)(C)NC(N)=O`, the compound was called inactive. Consider `CCCCNC(=O)NS(=O)(=O)c1ccc(C)cc1`, for which the compound was called inactive. On the same count and under the same terms, next, `CC(=O)c1c(C)cc(C(C)(C)C)cc1C`: “inactive”; `OCC(CO)(CO)COCC(CO)(CO)CO`: “inactive”. Turning to `O=C(O)CCSCCC(=O)O`, the call was inactive.

Regarding `CC(=O)Nc1ccc(CC(=O)O)cc1`, the compound was classed as inactive. Still for that read-out and setting: with `CCCCCC(CO)CCC` (stereo not drawn) the entry was “inactive”; with `Cc1ccc(Nc2ccc(O)c3c2C(=O)c2ccccc2C3=O)cc1`, “inactive”.

For `CC(C)=CCCC(C)=CCCC(C)=CCO`, the compound was called inactive. Still for that read-out and setting: next, `CC1(C)C(=O)N(Br)C(=O)N1Cl`: “inactive”; `CC(C)c1ccc(C(C)C)cc1`: “inactive”. As to `C=CCOC(=O)CCC1CCCCC1`, the compound was called inactive. For `CCC(=O)OCc1ccccc1`, the result was inactive. For the compound `CCOC(=S)SSC(=S)OCC`, the compound was called inactive. Same read-out and setting: next, `O=C(O)c1cn(C2CC2)c2cc(N3CCNCC3)c(F)cc2c1=O`: “inactive”.

The values above are taken from PubChem BioAssay (EPA / NIEHS).
